Records with an inconclusive call do not appear. Entries that show only a call come without a potency. Unmarked numbers belong to inactive results. Activity calls are given as the source filed them. Calls come from the whole dose curve; as a rule, active = well fitted cell-killing curve with a large enough effect; inconclusive = small, poorly fitted or top-dose-only effect, or effect the other way; inactive = no such curve, though single readings can be large or run the other way.
Experiment: Viability qHTS for spleen associated tyrosine kinase inhibitor (SYKi) naive MV4-11 cells (AID 1963823); note: nearly all actives have a fitted effect of over 40% in size
Conditions: MV4-11 AML viability, CellTiter-Glo luminescence, 72 h; series mostly up to 45 µM
Outline: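 Seeding of 500 SYKi-naive MV4-11 cells per well onto pre-dispensed compounds preceded a 72 hr incubation at 37 C. Luminescent CellTiter-Glo signal, read after 10 min at room temperature, reflected viable cells.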
Work on `CC(C)=CCC[C@](C)(O[C@@H]1O[C@H](CO[C@@H]2O[C@@H](CO)[C@H](O)[C@H]2O[C@@H]2OC[C@@H](O)[C@H](O)[C@H]2O)[C@@H](O)[C@H](O)[C@H]1O)[C@H]1CC[C@]2(C)[C@@H]1[C@H](O)CC1[C@@]3(C)CC[C@H](O[C@@H]4O[C@H](CO)[C@@H](O)[C@H](O)[C@H]4O[C@@H]4O[C@H](CO)[C@@H](O)[C@H](O)[C@H]4O)C(C)(C)C3CC[C@]12C` (some centres undefined) yielded a viability (% of control) of 94.1% [at 9.25 µM]. With `CC1(C)C(=O)N2c3ccccc3C(O)(CC(C(=O)O)n3cnc4ccccc4c3=O)C2N1O` (centres undefined) the Potency was “inactive”. With `C/C(=C\C=C\C(C)C1CCC2(C)C3CCC4C(C)(C)C(=O)CCC45CC35CCC12C)C(=O)O` (centres undefined) the Potency was “inactive”. In the case of `CC(C)(OC1OC(CO)C(O)C(O)C1O)C1CCC(O)(CO)C2CC(=O)C(C)(O)C2C1` (centres undefined), the Potency is reported as “inactive”. In the case of `Cc1occc(=O)c1O[C@@H]1O[C@H](CO)[C@@H](O)[C@H](O)[C@H]1O`, the Potency is reported as “inactive”. With `CC[C@H](/C=C/[C@@H](C)[C@H]1CC[C@H]2[C@@H]3CC=C4C[C@@H](O)CC[C@]4(C)[C@H]3CC[C@]12C)C(C)C` the viability (% of control) was 82.1% [at 4.97 µM]. For `CC(C)c1nc(-c2ccc(NC(=O)Nc3cccc(C(F)(F)F)c3)c3ccccc23)c2c(N)nccn12`, the Potency was 366 nM (active). With `CSC(=O)OCC1=C[C@@H]2OC(=O)C3=CO[C@@H](O[C@@H]4O[C@H](CO)[C@@H](O)[C@H](O)[C@H]4O)[C@H]1[C@@H]32` the Potency was “inactive”. With `Cc1cccc(/C=N/Nc2cc(N3CCOCC3)n3nc(-c4ccncc4)cc3n2)c1` the Potency was 1030 nM (active).

From PubChem BioAssay (NCATS)
Potency is the fitted concentration of half-maximal effect.
